Screening data (PubChem BioAssay)
KB-3-1 cytotox: kills parental KB-3-1 adenocarcinoma cells; KB-3-1 viability, CellTiter-Glo ATP luminescence, 72 h; AID 1347075; hit rate 1.4% among 400,000; Potency, µM (highest dose often 46.1 µM), most hits filed as cytotoxic; further: on the % scale 0 is the no-effect control and ±100 the full control effect; nearly all actives have a fitted effect of over 60% in size
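Cytotoxicity in the drug-sensitive parental line KB-3-1 was scored as loss of CellTiter-Glo luminescence following 72 h incubation with compound. Values come from curve fitting of normalized concentration-response data.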
HT1080 IDH1KD tx: HT-1080 IDH1 knockdown cell toxicity (counter line). HT-1080 IDH1 knockdown viability, ATP luminescence, 48 h. Potency, µM (top dose mostly 46.1 µM), inactives show at the highest dose activity, negative = toxicity, most hits filed as cytotoxic. hit rate 2% among 360,000;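 further: 0% = DMSO wells and -100% = cell-free medium wells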
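Luminescent ATP read-out (CellTiter-Glo, 10 min at room temperature) after 48 h compound exposure at 37 °C gave viability of IDH1-knockdown HT-1080 cells. Activity was normalised to DMSO and cell-free wells, then fitted as concentration-response curves.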
SW480 rerep: DNA re-replication induction in SW480 cells; SW480 DNA re-replication, Hoechst DNA content imaging, 48 h; Potency, µM (highest dose often 46.1 µM), for inactives: at the highest dose re-replication activation, hits mostly activators; hit rate 1.8% among 340,000; further: % of control where 0% means no effect; nearly all actives have a fitted effect of over 55% in size
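Image-based read-out: total Hoechst fluorescence of nuclei (405 nm excitation, 500-530 nm emission), with hits raising the fraction of high-intensity nuclei. SW480 colon cells incubated 48 hr with compounds at 37 C.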
HT1080-NT tox: kills 2HG-producing HT-1080-NT fibrosarcoma cells. HT-1080-NT fibrosarcoma viability, CellTiter-Glo ATP luminescence, 48 h. Potency, µM (series often up to 46.1 µM), without a hit: at the top dose activity, negative = less viability, usual class: cytotoxic. hit rate 1.6% among 360,000;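 further: NT is the 2HG producing partner of a matched IDH1 knockdown line; 0% = DMSO-treated cells and -100% = media-only wells without cells; nearly all actives have a fitted effect of over 55% in size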
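Fibrosarcoma NT cells, 750 per well in 5% FBS RPMI, were exposed to compound for 48 hours. Viability: CellTiter-Glo luminescence.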
KB-V1 MDR tox: kills drug-selected multidrug resistant KB-V1 cells; KB-V1 MDR cells viability, CellTiter-Glo, 72 h; Potency, µM (highest dose often 46.1 µM), most hits filed as cytotoxic; hit rate 3.4% among 400,000; AID 1347076; further: on the % scale 0 is the no-effect control and ±100 the full control effect; nearly all actives have a fitted effect of over 60% in size
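Readout: CellTiter-Glo luminescence, 10 min after addition. Cells: KB-V1 MDR subline, 72 h at 37 degrees C with compound. Analysis: corrected, normalized data fitted to concentration-effect curves.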
MCF10A rerep: induces DNA re-replication in MCF 10a normal breast cells. MCF 10A DNA re-replication, Hoechst nuclear intensity, 48 h. Potency, µM (titrated, usually from 46.1 µM), inactives show at the highest dose activity, positive = re-replication, usual class: activators. hit rate 2.9% among 350,000; further: % of control where 0% means no effect; nearly all actives have a fitted effect of over 50% in size
* = called active by the depositor; i = inactive; ? = inconclusive; . = no result shown; [ ] = remark or other dose. Hits are enriched below; roughly 7.9% of the tested compounds scored in any of these assays. The call rests on the fitted dose curve; in most records, active means well fitted curve in the direction sought with a large enough effect; inconclusive means small, poorly fitted or top-dose-only effect, or another doubt; inactive means no such curve, though single readings can be large; an effect the other way counts as inactive or inconclusive. Potency means the concentration at half of the fitted maximal effect.

SMILES | KB-3-1 cytotox | HT1080 IDH1KD tx | SW480 rerep | HT1080-NT tox | KB-V1 MDR tox | MCF10A rerep
CCOC(=O)c1ccc(N=c2sc(C(=O)OC)cc(=O)n2-c2ccc(C(=O)OCC)cc2)cc1 | ? | ? | ? | 16.4µM* | ? | ?
COc1ccccc1N1CCN(C(=O)c2ccc(N3CCCC3=O)cc2)CC1 | i | 5.9% | -1.0% | -9.1% | i | 8.2%
CCC(Cc1ccccc1)NC(=O)c1oc(=O)c2ccccc2c1-c1ccccc1 (stereo unspecified) | i | . | . | . | i | .
CCOc1ccc(CCNC(=O)Cn2c(-c3cccs3)cc3ccccc32)cc1OCC | i | . | . | . | i | .
C/C(=N/NC(=O)c1cccs1)c1ccc(NC(=O)COc2ccc(Cl)cc2)cc1 | ? | 8.7% | ? | 14.2% | i | 5.17µM*
C=CCSc1nnc(-c2sc(-c3ccccc3)nc2C)n1C | i | 4.3% | -8.1% | 14.5% | i | 6.2%
Cc1nc2ccccc2c(=O)n1/N=C/c1ccc2ccccc2c1O | ? | ? | 16.4µM* | ? | i | 2.4%
CCO[C@@H]1c2c(ccc3ccc(=O)oc23)OC(C)(C)[C@@H]1O | i | 2.8% | 2.2% | -1.5% | i | -9.9%
CC(=O)Nc1cccc(-c2ccnc3c2CC(C)(C(=O)Nc2ccc(Cl)c(C(F)(F)F)c2)O3)c1 (stereo unspecified) | ? | 23.1µM* | . | ? | ? | .
COc1ccc([C@H]2CC(=O)C=C(c3ccc(NC(C)=O)cc3)C2)cc1OC | i | -0.9% | -9.9% | 3.8% | i | 18.8%
Cc1ccc(N=Cc2c(C)[nH]n(-c3ccccc3)c2=O)nc1 | i | -15.4% | ? | -9.1% | i | -0.2%
O=C(NCC(=O)N1CCCCCCC1)c1cccc([N+](=O)[O-])c1 | i | -3.0% | 1.6% | -3.4% | 20.6µM* | -0.3%
CCn1c(/C=C/c2ccccc2[N+](=O)[O-])nc2ccccc2c1=O | i | -6.4% | 27.4% | -11.7% | ? | 14.9%
C=CCNC(=S)N/N=C(\C)c1cccc(OC)c1 | i | 10.8% | 3.7% | -4.0% | 23.1µM* | -1.5%
COc1ccc(OC)c(Nc2nc(C3CC3)nc3c2nnn3Cc2ccccc2)c1 | i | 10.2% | -23.9% | 7.8% | 2.06µM* | -14.1%
COc1cc(/C=C(\C#N)c2ccccn2)ccc1OCC(=O)Nc1cccc(C(F)(F)F)c1 | i | -6.1% | 2.2% | -3.2% | i | ?
CSc1nc(C)c2c(n1)N(c1ccc(F)cc1)CC2 | i | 3.5% | -6.1% | 12.3% | i | 12.9%
NC(=O)C1CCN(Cc2nc3cc(Cl)ccc3c(=O)[nH]2)CC1 | ? | 18.4µM* | -0.2% | 20.6µM* | i | 20.6µM*
O=C(NCc1ccccn1)C1CC(c2ccc(Cl)c(Cl)c2)=NO1 (stereo unspecified) | ? | ? | 16.2% | -20.4% | ? | 11.2µM*
CC(C)Cc1nc(Nc2ccccc2C#N)c2nnn(Cc3ccccc3)c2n1 | i | 18.4µM* | ? | ? | ? | 4.7%
Cc1cc(C)n(CCNC(=O)CCc2nnc(CCc3ccccc3)o2)n1 | i | -2.7% | 0.6% | -2.8% | i | -0.2%
Cc1ccc(/C=C/C(=O)O)cc1S(=O)(=O)NCc1cccnc1 | i | 11.0% | 5.6% | -1.7% | i | 5.3%
COc1ccc2[nH]c(C(=O)N/N=C/c3ccc(O)cc3O)cc2c1 | i | 2.31µM* | 1.0% | ? | i | ?
C=CCn1c(SCc2ccc(Cl)cc2)nc2cc(C(=O)N3CCC(C(N)=O)CC3)ccc2c1=O | ? | 2.7% | -111.0% | -5.3% | 25.9µM* | -0.2%
COc1cc(NC(=O)COc2ccc(Cl)cc2)ccc1NC(=O)C(C)C | i | -2.9% | 29.7% | -1.7% | i | -14.8%
SMILES | KB-3-1 cytotox | HT1080 IDH1KD tx | SW480 rerep | HT1080-NT tox | KB-V1 MDR tox | MCF10A rerep
Cc1cccc(OCCNc2cc(N3CCN(C)CC3)ccc2[N+](=O)[O-])c1 | ? | 16.3% | ? | 2.3% | 16.4µM* | 25.4%
O=C(COC(=O)c1ccccc1)Nc1ccccc1Br | i | 17.8% | 0.4% | 17.3% | i | -3.1%
Cc1cc(C)c(O)c(CN(C)Cc2cc(Cl)cc(Cl)c2O)c1 | ? | ? | ? | ? | ? | 1.64µM*
O=C(/C=C/c1ccccc1)NC(=S)Nc1ccc2c3c(cccc13)CC2 | 4.11µM* | 20.6% | -2.2% | 13.3% | i | ?
COC(=O)c1cc(C(=O)N2CCN(c3ccccc3OC)CC2)cc([N+](=O)[O-])c1 | 1.16µM* | 0.326µM* | 2.06µM* | 0.326µM* | 1.3µM* | 1.16µM*
Cc1c(CN2CCc3c([nH]c4ccccc34)C2C2CCCCC2)cnn1C (stereo unspecified) | i | -14.5% | 6.0% | -3.1% | i | 18.4µM*
CSc1ccc(/C=C(\C#N)C(=O)NC2CCCCC2C)cc1 (stereo unspecified) | ? | ? | ? | ? | 16.4µM* | 18.4µM*
CCCn1cnnc1CNC(=O)[C@H]1O[C@@H](n2ccc(=O)[nH]c2=O)[C@H](O)[C@@H]1O | i | 0.8% | . | -2.7% | 18.4µM* | .
COc1ccccc1C(=O)Nc1ccccc1SC(=O)c1ccccc1OC | ? | ? | ? | 18.4µM* | i | 20.6µM*
CCOc1ccccc1NC(=O)c1ccccc1-c1nc(-c2ccccc2)no1 | ? | -22.9% | 23.1µM* | -8.1% | 8.2µM* | 26.3%
Cc1cc(=O)[nH]c2nc(N)ccc12 | ? | . | . | . | i | .
CCc1ccc(-c2cc3c(=O)n(CC(=O)N4CCCC4)nc(C)n3n2)cc1 | i | -0.3% | 1.4% | 4.2% | i | ?
O=C(CNC(=O)c1ccccc1F)NCC(c1cccs1)N1CCOCC1 (stereo unspecified) | i | -1.4% | -3.2% | 0.9% | i | 8.9%
O=C1/C(=C\c2c(NCCOCCO)nc3ccccn3c2=O)SC(=S)N1Cc1ccco1 | i | ? | -34.5%[1.84 µM] | ? | ? | 9.2µM*
COc1cccc(Cn2c(OCC3CCCO3)nc3c2c(=O)n(C)c(=O)n3C)c1 (stereo unspecified) | i | -0.2% | -15.4% | -7.6% | i | -7.0%
COc1ccc(CC(=O)Nc2cccc(-c3nnc(-c4cccc(C)c4)o3)c2)cc1OC | i | -22.0% | -3.5%[9.22 µM] | -1.1% | ? | ?
COc1ccc(NC(=O)NCCN2CCc3ccccc3C2)cc1 | i | 1.2% | -3.1% | -0.9% | i | -1.6%
COCCCNC(=O)CSC1=Nc2ccccc2C2=NC(c3ccccc3)C(=O)N12 (stereo unspecified) | i | -3.0% | -6.0% | -1.9% | i | 1.5%
